Records with an inconclusive call do not appear. The source made the active and inactive calls. The call rests on the fitted dose curve; in most records, active means well fitted activation curve with a large enough effect in the signal ratio in the repeat runs (not every such curve was filed as active); inconclusive means weak or mixed curves, or effect the other way; inactive means flat fitted curve, though single readings scatter; the % refers to the signal ratio.
assay: qHTS assay to identify small molecule agonists of the endoplasmic reticulum stress response signaling pathway (AID 1159516); conditions: ESRE-bla HeLa, ER stress beta-lactamase reporter, 5 h; series mostly up to 61 µM
Source text: National Center for Advancing Translational Sciences [NCATS]
NIH Chemical Genomics Center [NCGC]
U.S. Environmental Protection Agency [EPA]
National Institutes of Environmental Health Sciences [NIEHS]
National Toxicology Program [NTP]
U.S. Food and Drug Administration [FDA]
Endoplasmic Reticulum (ER) plays an important role in cellular signaling, protein folding/maturation, stress response, lipid biosynthesis, calcium storage and release etc. Under stress conditions, proteins in ER misfold or unfold, and leading to the expression of ER stress responsive genes. ER stress has been associated with a variety of pathophysiological conditions such as cancer, inflammation, neurodegenerative diseases, diabetes, ischemic heart disease etc. To identify the compounds that induce ER stress response, an ER stress reporter cell line, CellSensor ESRE-bla HeLa (Life Technologies, Carlsbad, CA) containing a beta-lactamase reporter gene under control of the Endoplasmic reticulum Stress Response Element (ESRE) was used to screen Tox21 10K compound library.
Tox21 Assay Protocol Summary:
ESRE-bla HeLa cells were dispensed at 1,500 cells/6 uL of assay medium per well into black wall/clear-bottom 1536-well plates using a Multidrop Combi (ThermoFisher Scientific, Waltham, MA) dispenser. After the assay plates were incubated at 37 C and 5% CO2 for an overnight, 23 nL of compounds dissolved in DMSO, positive controls or DMSO only was transferred to the assay plate by a Pintool station (Kalypsys, San Diego, CA). The assay plates were incubated at 37 C and 5% CO2 for 5 hr. One uL of LiveBLAzer B/G FRET substrate (Life Technologies) was added using a Flying Reagent Dispenser (Aurora Discovery, San Diego, CA) and the plates were incubated at room temperature for 2 hr. Fluorescence intensity (405 nm excitation, 460 nm and 530 nm emissions) was measured using an Envision plate reader (PerkinElmer, Shelton, CT).

Row | Compound | outcome
1 | CNC(=S)N(C)C | inactive
2 | COC(=O)CCCC(=O)OC | inactive
3 | N[C@H](Cc1c[nH]c2ccccc12)C(=O)O | inactive
4 | C=CCCCCCCCCC(=O)O | inactive
5 | Cc1ccc(S(=O)(=O)N=C=O)cc1 | inactive
6 | CC(=O)c1ccc(O)cc1 | inactive
7 | CCCCOC(=O)c1ccc(N)cc1 | inactive
8 | CC(=O)CC(C)(C)O | inactive
9 | C=C(C)C(=O)OCC(C)C | inactive
10 | CC(=O)OC1CC(C)OC(C)O1 (stereo not given) | inactive
11 | CC(C)CCCCCCCOC(=O)CCCCC(=O)OCCCCCCCC(C)C | inactive
12 | O=S(=O)(O)c1ccccc1 | inactive
13 | O=C(O)c1ccccc1C(=O)O | inactive
14 | COc1ccc(N)c(C)c1 | inactive
15 | O=c1[nH]cnc2[nH]ncc12 | inactive
16 | CCOC(=O)c1ccc(N)cc1 | inactive
17 | Brc1ccc(Br)c(Br)c1 | inactive
18 | CN(C)c1ccc(Cc2ccc(N(C)C)cc2)cc1 | inactive
19 | CCO[Si](CCCN)(OCC)OCC | inactive
20 | Nc1ccc(Cl)c(N)c1 | inactive

Row | Compound | outcome
21 | CCCCCCCO | inactive
22 | O=[N+]([O-])c1ccc2nc[nH]c2c1 | inactive
23 | O=C(O)CCCCCCCCC(=O)O | inactive
24 | C=CCc1ccc(OC)c(OC)c1 | inactive
25 | OCc1ccccc1 | inactive
26 | CC(C)OP(=O)(CP(=O)(OC(C)C)OC(C)C)OC(C)C | inactive
27 | CCCOC(=O)c1ccccc1 | inactive
28 | NCCN1CCNCC1 | inactive
29 | CN(C)c1ccc(O)c2c1C[C@H]1C[C@H]3[C@H](N(C)C)C(=O)C(C(N)=O)=C(O)[C@@]3(O)C(=O)C1=C2O | inactive
30 | CC(C)c1cccc(C(C)C)c1 | inactive
31 | CC(=O)OCc1ccccc1 | inactive
32 | O=C1C(c2[nH]c3ccccc3c2O)=Nc2ccccc21 | inactive
33 | C=CC(C)CCCC(C)(C)O (stereo not given) | inactive
34 | CC(C)(C)c1cc(Cc2cc(C(C)(C)C)c(O)c(C(C)(C)C)c2)cc(C(C)(C)C)c1O | inactive
35 | CC1(C)OC[C@@H]2O[C@@]3(C(=O)O)OC(C)(C)O[C@H]3[C@@H]2O1 | inactive
36 | O=C(O)c1ccc(C(=O)O)c(C(=O)O)c1 | inactive
37 | CCCCC(C=O)CC (stereo not given) | inactive
38 | CNC(=O)Oc1ccc2c(c1)[C@]1(C)CCN(C)[C@@H]1N2C | inactive
39 | CC(CCl)OP(=O)(OC(C)CCl)OC(C)CCl (stereo not given) | inactive
40 | CN/C(=C\[N+](=O)[O-])NCCSCc1csc(CN(C)C)n1 | inactive

From PubChem BioAssay (Tox21)
